From PubChem BioAssay AID1159580 (chemical genetic matrix, 2015)
“And” between values parts separate entries of the source, which are not always exact repeats. Identical values can stand only once. Among all 5,500 compounds or so, about 2,000 (36%) were called active. Inconclusive results (about 18%) are left out. No stated cut-off is given here; in the data, active means normalized growth mostly below about 0.91 (no sharp cut-off); inconclusive means no clear call, values can overlap the other calls; inactive means mostly above about 0.92. The list shows a part of the results.

Experiment: chemical genetic growth profiling, strain panel (AID 1159580);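 further: tested at 20 µM; growth read once vehicle control cultures reached saturation at 30 °C; 1 = growth at the plate median or of vehicle wells; lower values mean less growth of the strain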
Details: S. cerevisiae deletion strains, growth OD

Measured: normalized growth

CC(=O)S[C@@H]1CC2=CC(=O)CC[C@]2(C)[C@H]2CC[C@@]3(C)[C@@H](CC[C@@]34CCC(=O)O4)C12 (some centres undefined)
inactive: locus YAL013W, strain DEP1, hits give low values 1 | locus YAL021C, strain ccr4, hits give low values 1.01 | locus YAL026C, strain drs2, hits give low values 1.01 | locus YAL030W, strain snc1, hits give low values 1.01 | locus YBL061C, strain skt5, hits give low values 1.02 | locus YBR009C, strain hhf1, hits give low values 0.98 | locus YBR021W, strain FUR4, hits give low values 0.992 | locus YBR023C, strain chs3, hits give low values 1.01 | locus YBR171W, strain sec66, hits give low values 1.03 | locus YBR229C, strain ROT2, hits give low values 0.997 | locus YBR231C, strain swc5, hits give low values 1.04 | locus YBR279W, strain paf1, hits give low values 1.01 | locus YCL011C, strain gbp2, hits give low values 0.984 | locus YCL016C, strain dcc1, hits give low values 0.993 | locus YCL029C, strain bik1, hits give low values 1.03 | locus YCL061C, strain MRC1, hits give low values 1.04 | locus YCL069W, strain vba3, hits give low values 1.01 | locus YCR088W, strain abp1, hits give low values 1.01 | locus YDL005C, strain med2, hits give low values 1.01 | locus YDL035C, strain GPR1, hits give low values 1.01 | locus YDL040C, strain nat1, hits give low values 1.01 | locus YDL074C, strain BRE1, hits give low values 1.01 | locus YDL101C, strain DUN1, hits give low values 1.01 | locus YDL134C, strain PPH21, hits give low values 1.01 | locus YDL185W, strain tfp1, hits give low values 1.01 | locus YDL192W, strain arf1, hits give low values 1.03 | locus YDR001C, strain nth1, hits give low values 1 | locus YDR069C, strain doa4, hits give low values 1.03 | locus YDR101C, strain arx1, hits give low values 1.03 | locus YDR137W, strain rgp1, hits give low values 1 | locus YDR150W, strain NUM1, hits give low values 1 | locus YDR159W, strain sac3, hits give low values 0.972 | locus YDR162C, strain NBP2, hits give low values 1 | locus YDR195W, strain ref2 1.05 | locus YDR297W, strain sur2, hits give low values 1.02 | locus YDR318W, strain mcm21, hits give low values 1.02 | locus YDR334W, strain swr1, hits give low values 1 | locus YDR335W, strain msn5, hits give low values 1.02 | locus YDR388W, hits give low values 1.03 | locus YDR392W, strain spt3, hits give low values 0.951 | locus YDR502C, strain sam2, hits give low values 1.02 | locus YEL003W, strain gim4, hits give low values 1.01 | locus YEL037C, strain rad23, hits give low values 1.01 | locus YEL061C, strain CIN8 (second series), hits give low values 1.01 | locus YEL061C, strain CIN8, hits give low values 0.963 | locus YER015W, strain faa2, hits give low values 1.02 | locus YER016W, strain bim1, hits give low values 1 | locus YER110C, hits give low values 1.03 | locus YER111C, strain swi4, hits give low values 1.01 | locus YER155C, strain BEM2 (second series), hits give low values 1.07 | locus YER155C, strain BEM2, hits give low values 1.01 | locus YER167W, strain BCK2, hits give low values 1.01 | locus YFR010W, strain ubp6, hits give low values 1.02 | locus YGL078C, strain dbp3, hits give low values 1.03 | locus YGL086W, strain mad1, hits give low values 0.998 | locus YGL167C, strain pmr1, hits give low values 1.03 | locus YGL173C, strain kem1, hits give low values 1.02 | locus YGL227W, strain vid30, hits give low values 0.997 | locus YGL240W, strain doc1, hits give low values 1.05 | locus YGL248W, strain PDE1, hits give low values 1.01 | locus YGL253W, strain hxk2, hits give low values 0.97 | locus YGR078C, strain PAC10, hits give low values 0.984 | locus YGR135W, strain pre9, hits give low values 1.02 | locus YGR252W, strain gcn5, hits give low values 1 | locus YHR013C, strain ard1, hits give low values 1.01 | locus YHR027C, strain rpn1, hits give low values 1.01 | locus YHR030C, strain SLT2, hits give low values 0.996 and 1.06 | locus YHR079C, strain IRE1 (second series), hits give low values 1.03 | locus YHR079C, strain IRE1, hits give low values 1.08 | locus YHR094C, strain hxt1, hits give low values 1.03 | locus YHR129C, strain ARP1, hits give low values 1 | locus YHR142W, strain chs7, hits give low values 1 | locus YHR200W, strain rpn10, hits give low values 1.02 | locus YIL066C, strain RNR3, hits give low values 1 | locus YIL073C, strain SPO22, hits give low values 1.05 | locus YIL125W, strain kgd1, hits give low values 1.02 | locus YIR030C, strain dcg1, hits give low values 1.02 | locus YJL092W, strain hpr5, hits give low values 1.01 | locus YJL095W, strain BCK1 (second series), hits give low values 0.996 | locus YJL095W, strain BCK1, hits give low values 1 and 1.02 | locus YJL115W, strain asf1, hits give low values 1.02 | locus YJL129C, strain trk1, hits give low values 1.02 | locus YJL134W, strain LCB3, hits give low values 1 | locus YJL154C, strain vps35, hits give low values 1.02 | locus YJL164C, strain tpk1, hits give low values 0.983 | locus YJL166W, strain qcr8, hits give low values 1.04 | locus YJL168C, strain set2, hits give low values 1.02 | locus YJL187C, strain SWE1 (second series), hits give low values 1 | locus YJL187C, strain SWE1, hits give low values 1.02
